# From paper PMC11006913
# Key:
# Assay in all cases: PBM; 200 nM protein, PBS
# Details in all cases: dsDNA, one strand shown
# CRX [1] = biological target: CRX (Homo sapiens, UniProt O43186 26-111)
# CRX [2] = biological target: CRX (Homo sapiens, UniProt O43186 26-111, E42D)
# PITX2 = PITX2 (Homo sapiens, UniProt Q99697 72-157)
# CRX [3] = biological target: CRX (Homo sapiens, UniProt O43186 26-111, R41L)
# VAX1 [4] = biological target: VAX1 (Homo sapiens, UniProt Q5SQQ9 86-172)
# VAX1 [5] = biological target: VAX1 (Homo sapiens, UniProt Q5SQQ9 86-172, T142I)
# VAX1 [6] = biological target: VAX1 (Homo sapiens, UniProt Q5SQQ9 86-172, K157R)
# NKX3-2 [7] = biological target: NKX3-2 (Homo sapiens, UniProt P78367 192-278, P234S)
# NKX3-2 [8] = biological target: NKX3-2 (Homo sapiens, UniProt P78367 192-278)
# Chain of NKX3-2 (Homo sapiens, UniProt P78367 192-278) (P78367 192-278): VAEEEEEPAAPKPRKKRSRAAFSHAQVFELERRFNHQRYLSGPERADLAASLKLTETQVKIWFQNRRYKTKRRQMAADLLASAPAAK
# Chain of CRX (Homo sapiens, UniProt O43186 26-111) (O43186 26-111): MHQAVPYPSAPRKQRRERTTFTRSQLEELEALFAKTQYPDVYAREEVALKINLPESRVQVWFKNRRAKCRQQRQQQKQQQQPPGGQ
# Chain of CRX (Homo sapiens, UniProt O43186 26-111, R41L) (O43186 26-111 R41L): as the sequence (O43186 26-111) above, with R16L counted along it
# Chain of CRX (Homo sapiens, UniProt O43186 26-111, E42D) (O43186 26-111 E42D): as the sequence (O43186 26-111) above, with E17D counted along it
# Chain of VAX1 (Homo sapiens, UniProt Q5SQQ9 86-172, K157R) (Q5SQQ9 86-172 K157R): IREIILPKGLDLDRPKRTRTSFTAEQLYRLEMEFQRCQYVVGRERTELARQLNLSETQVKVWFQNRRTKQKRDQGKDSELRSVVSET
# Chain of VAX1 (Homo sapiens, UniProt Q5SQQ9 86-172, T142I) (Q5SQQ9 86-172 T142I): as the sequence (Q5SQQ9 86-172 K157R) above, with T57I, R72K counted along it
# Chain of VAX1 (Homo sapiens, UniProt Q5SQQ9 86-172) (Q5SQQ9 86-172): as the sequence (Q5SQQ9 86-172 K157R) above, with R72K counted along it
# Chain of NKX3-2 (Homo sapiens, UniProt P78367 192-278, P234S) (P78367 192-278 P234S): as the sequence (P78367 192-278) above, with P43S counted along it
sequence,measurement,setting,value
ACTAATCC,binding signal,CRX [1],"13.6 upbm affinity estimate (log intensity, higher = more binding, comparable within an allelic series)"
same,binding signal,CRX [2],"13.7 upbm affinity estimate (log intensity, higher = more binding, comparable within an allelic series)"
same,binding signal,PITX2,"13.4 upbm affinity estimate (log intensity, higher = more binding, comparable within an allelic series)"
same,binding signal,CRX [3],"13.4 upbm affinity estimate (log intensity, higher = more binding, comparable within an allelic series)"
CTAATCCC,binding signal,CRX [1],"13.5 upbm affinity estimate (log intensity, higher = more binding, comparable within an allelic series)"
same,binding signal,CRX [2],"13.6 upbm affinity estimate (log intensity, higher = more binding, comparable within an allelic series)"
same,binding signal,PITX2,"13.4 upbm affinity estimate (log intensity, higher = more binding, comparable within an allelic series)"
same,binding signal,CRX [3],"13.4 upbm affinity estimate (log intensity, higher = more binding, comparable within an allelic series)"
CCGGTGCG,binding signal,CRX [1],"8.15 upbm affinity estimate (log intensity, higher = more binding, comparable within an allelic series)"
same,binding signal,CRX [2],"8.24 upbm affinity estimate (log intensity, higher = more binding, comparable within an allelic series)"
same,binding signal,VAX1 [4],"7.06 upbm affinity estimate (log intensity, higher = more binding, comparable within an allelic series)"
same,binding signal,VAX1 [5],"7.11 upbm affinity estimate (log intensity, higher = more binding, comparable within an allelic series)"
same,binding signal,CRX [3],"8.27 upbm affinity estimate (log intensity, higher = more binding, comparable within an allelic series)"
same,binding signal,VAX1 [6],"7.12 upbm affinity estimate (log intensity, higher = more binding, comparable within an allelic series)"
GAAGATTA,binding signal,CRX [1],"12.8 upbm affinity estimate (log intensity, higher = more binding, comparable within an allelic series)"
same,binding signal,CRX [2],"12.8 upbm affinity estimate (log intensity, higher = more binding, comparable within an allelic series)"
same,binding signal,PITX2,"12.4 upbm affinity estimate (log intensity, higher = more binding, comparable within an allelic series)"
same,binding signal,CRX [3],"12.5 upbm affinity estimate (log intensity, higher = more binding, comparable within an allelic series)"
CGGGATTA,binding signal,CRX [1],"13.4 upbm affinity estimate (log intensity, higher = more binding, comparable within an allelic series)"
same,binding signal,CRX [2],"13.4 upbm affinity estimate (log intensity, higher = more binding, comparable within an allelic series)"
same,binding signal,PITX2,"13.3 upbm affinity estimate (log intensity, higher = more binding, comparable within an allelic series)"
same,binding signal,CRX [3],"13.3 upbm affinity estimate (log intensity, higher = more binding, comparable within an allelic series)"
GAGATTAA,binding signal,CRX [1],"13.1 upbm affinity estimate (log intensity, higher = more binding, comparable within an allelic series)"
same,binding signal,CRX [2],"13.1 upbm affinity estimate (log intensity, higher = more binding, comparable within an allelic series)"
same,binding signal,PITX2,"12.8 upbm affinity estimate (log intensity, higher = more binding, comparable within an allelic series)"
same,binding signal,CRX [3],"12.8 upbm affinity estimate (log intensity, higher = more binding, comparable within an allelic series)"
ACCAGTCG,binding signal,NKX3-2 [7],"10.4 upbm affinity estimate (log intensity, higher = more binding, comparable within an allelic series)"
same,binding signal,NKX3-2 [8],"10.4 upbm affinity estimate (log intensity, higher = more binding, comparable within an allelic series)"
GCGTGCAC,binding signal,CRX [1],"8.43 upbm affinity estimate (log intensity, higher = more binding, comparable within an allelic series)"
same,binding signal,CRX [2],"8.37 upbm affinity estimate (log intensity, higher = more binding, comparable within an allelic series)"
same,binding signal,CRX [3],"8.37 upbm affinity estimate (log intensity, higher = more binding, comparable within an allelic series)"
TGCGTCCA,binding signal,CRX [1],"8.29 upbm affinity estimate (log intensity, higher = more binding, comparable within an allelic series)"
same,binding signal,CRX [2],"8.26 upbm affinity estimate (log intensity, higher = more binding, comparable within an allelic series)"
same,binding signal,CRX [3],"8.23 upbm affinity estimate (log intensity, higher = more binding, comparable within an allelic series)"
CCTGGTGC,binding signal,CRX [1],"8.29 upbm affinity estimate (log intensity, higher = more binding, comparable within an allelic series)"
same,binding signal,CRX [2],"8.25 upbm affinity estimate (log intensity, higher = more binding, comparable within an allelic series)"
same,binding signal,CRX [3],"8.32 upbm affinity estimate (log intensity, higher = more binding, comparable within an allelic series)"
AAGGGTGG,binding signal,CRX [1],"8.2 upbm affinity estimate (log intensity, higher = more binding, comparable within an allelic series)"
same,binding signal,CRX [2],"8.31 upbm affinity estimate (log intensity, higher = more binding, comparable within an allelic series)"
same,binding signal,CRX [3],"8.33 upbm affinity estimate (log intensity, higher = more binding, comparable within an allelic series)"
ACCCAGTG,binding signal,CRX [1],"8.01 upbm affinity estimate (log intensity, higher = more binding, comparable within an allelic series)"
same,binding signal,CRX [2],"8.16 upbm affinity estimate (log intensity, higher = more binding, comparable within an allelic series)"
same,binding signal,CRX [3],"8.13 upbm affinity estimate (log intensity, higher = more binding, comparable within an allelic series)"
GACCGAAC,binding signal,CRX [1],"7.97 upbm affinity estimate (log intensity, higher = more binding, comparable within an allelic series)"
same,binding signal,CRX [2],"8.09 upbm affinity estimate (log intensity, higher = more binding, comparable within an allelic series)"
same,binding signal,CRX [3],"8.18 upbm affinity estimate (log intensity, higher = more binding, comparable within an allelic series)"
TAAGATTA,binding signal,CRX [1],"12.8 upbm affinity estimate (log intensity, higher = more binding, comparable within an allelic series)"
same,binding signal,CRX [2],"12.6 upbm affinity estimate (log intensity, higher = more binding, comparable within an allelic series)"
same,binding signal,CRX [3],"12.4 upbm affinity estimate (log intensity, higher = more binding, comparable within an allelic series)"
AGTGTGTC,binding signal,CRX [1],"8.28 upbm affinity estimate (log intensity, higher = more binding, comparable within an allelic series)"
same,binding signal,CRX [2],"8.38 upbm affinity estimate (log intensity, higher = more binding, comparable within an allelic series)"
same,binding signal,CRX [3],"8.38 upbm affinity estimate (log intensity, higher = more binding, comparable within an allelic series)"
CGTATACG,binding signal,CRX [1],"8.46 upbm affinity estimate (log intensity, higher = more binding, comparable within an allelic series)"
same,binding signal,CRX [2],"8.43 upbm affinity estimate (log intensity, higher = more binding, comparable within an allelic series)"
same,binding signal,CRX [3],"8.43 upbm affinity estimate (log intensity, higher = more binding, comparable within an allelic series)"
AGTGCACG,binding signal,CRX [1],"8.25 upbm affinity estimate (log intensity, higher = more binding, comparable within an allelic series)"
same,binding signal,CRX [2],"8.27 upbm affinity estimate (log intensity, higher = more binding, comparable within an allelic series)"
same,binding signal,CRX [3],"8.23 upbm affinity estimate (log intensity, higher = more binding, comparable within an allelic series)"
ACGGTCCG,binding signal,CRX [1],"8.25 upbm affinity estimate (log intensity, higher = more binding, comparable within an allelic series)"
same,binding signal,CRX [2],"8.46 upbm affinity estimate (log intensity, higher = more binding, comparable within an allelic series)"
same,binding signal,CRX [3],"8.16 upbm affinity estimate (log intensity, higher = more binding, comparable within an allelic series)"
CCACCGAG,binding signal,CRX [1],"8.14 upbm affinity estimate (log intensity, higher = more binding, comparable within an allelic series)"
same,binding signal,CRX [2],"8.21 upbm affinity estimate (log intensity, higher = more binding, comparable within an allelic series)"
same,binding signal,CRX [3],"8.2 upbm affinity estimate (log intensity, higher = more binding, comparable within an allelic series)"
